Laboratory results taken from the supplement of paper PMC10849652.
The full data set covers some 8,800 targets. This sample favours those with a hit. About 0.5% of all pairs of compound and target were hits. Unmarked numbers belong to inactive results.

Legend:
Assay in all cases: log2 fold change, soluble protein after heating vs DMSO (PISA); higher = thermal stabilisation; K562 lysate, 10 uM; active = over 0.2 and 3.5 SD of the protein, either way, in both replicates (recomputed)
[1] = compound: CN1CC[C@H](c2c(O)cc(O)c3c(=O)cc(-c4ccccc4Cl)oc23)[C@H](O)C1 [alvocidib]
Summary of the method: (§1)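 A 30 min treatment with 10 μM compound was applied to crude K562 extract at 1 mg/mL protein in PBS pH 7.4 with 1 mM MgCl2. Heating for 3 min spanned 48°C-58°C, after which aliquots were pooled, adjusted to 0.5% NP-40 at 4°C and spun at 21,000xg for 90 min. TMTpro 16plex LC-MS/MS of the supernatant, with channel sums equalised, gave values recorded as log-two fold change in thermal stability against solvent controls, from duplicates.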

[2] = compound: CN1CCc2c(c3ccccc3n2Cc2ccc(C(=O)NO)cc2)C1 [Tubastatin A]
Summary of the method: as §1

[3] = compound: CNC(=O)C1=CC=CC=C1NC2=NC(=NC=C2Cl)NC3=C(C=C(C=C3)N4CCOCC4)OC
Summary of the method: as §1

[4] = compound: CNC(=O)c1ccc(Nc2ncc(C(F)(F)F)c(NCc3nccnc3N(C)S(C)(=O)=O)n2)cc1 [defactinib]
Summary of the method: as §1

[5] = compound: CNc1nc(-c2ccc3c(N)n[nH]c3c2)cc(N2C[C@@H](C(=O)NC3CCCCC3)CC[C@H]2C)n1
Summary of the method: as §1

[6] = compound: COC(=O)N[C@@H](C)CNc1nccc(-c2cn(C(C)C)nc2-c2cc(Cl)cc(NS(C)(=O)=O)c2F)n1 [encorafenib]
Summary of the method: as §1

[7] = compound: COC(=O)[C@H](CCSC)NC(=O)C1=C(C=C(C=C1)NC[C@H](CS)N)C2=CC=CC=C2
Summary of the method: as §1

[8] = compound: COc1cc(Nc2ncc3c(n2)-c2ccc(Cl)cc2C(c2c(F)cccc2OC)=NC3)ccc1C(=O)O [alisertib]
Summary of the method: as §1

[9] = compound: COc1cc2nc(-c3cc(F)ccc3O)nc(N[C@@H]3CNC[C@H]3C(C)(C)O)c2cc1OC
Summary of the method: as §1

[10] = compound: COc1cc2ncnc(Nc3ccc(F)c(Cl)c3)c2cc1OCCCN1CCOCC1 [gefitinib]
Summary of the method: as §1

[11] = compound: CS(=O)(=O)CCNCc1ccc(-c2ccc3ncnc(Nc4ccc(OCc5cccc(F)c5)c(Cl)c4)c3c2)o1 [lapatinib]
Summary of the method: as §1

[12] = compound: CS(=O)(=O)N1CCN(Cc2cc3nc(-c4cccc5[nH]ncc45)nc(N4CCOCC4)c3s2)CC1 [pictilisib]
Summary of the method: as §1

[13] = compound: C[C@@H](Oc1cc(-c2cnn(C3CCNCC3)c2)cnc1N)c1c(Cl)ccc(F)c1Cl [crizotinib]
Summary of the method: as §1

[14] = compound: C[C@H](C1=CC=C(C=C1)C(=O)NC2=C3C=CNC3=NC=C2)N
Summary of the method: as §1

[15] = compound: C[C@H](Nc1ncnc2nc[nH]c12)c1cc2cccc(Cl)c2c(=O)n1-c1ccccc1 [duvelisib]
Summary of the method: as §1

[16] = compound: Cc1cc(Nc2cc(CN3CCOCC3)c3nc(C)c(Cc4ccc(Cl)cc4F)n3n2)n[nH]1 [gandotinib]
Summary of the method: as §1

[17] = compound: Cc1cc(Nc2cc(N3CCN(C)CC3)nc(Sc3ccc(NC(=O)C4CC4)cc3)n2)n[nH]1 [tozasertib]
Summary of the method: as §1

[18] = compound: Cc1ccc(-n2nc(C(C)(C)C)cc2NC(=O)Nc2ccc(OCCN3CCOCC3)c3ccccc23)cc1 [doramapimod]
Summary of the method: as §1

[19] = compound: Cc1ccc(NC(=O)c2ccc(CN3CC[C@H](N(C)C)C3)c(C(F)(F)F)c2)cc1Nc1nccc(-c2cncnc2)n1 [bafetinib]
Summary of the method: as §1

[20] = compound: Cc1cccc(CC(=O)N2CCc3c2ccc(-c2cn(C)c4ncnc(N)c24)c3F)n1
Summary of the method: as §1

UniProt P49356, sequence (P49356 whole entry, looked up): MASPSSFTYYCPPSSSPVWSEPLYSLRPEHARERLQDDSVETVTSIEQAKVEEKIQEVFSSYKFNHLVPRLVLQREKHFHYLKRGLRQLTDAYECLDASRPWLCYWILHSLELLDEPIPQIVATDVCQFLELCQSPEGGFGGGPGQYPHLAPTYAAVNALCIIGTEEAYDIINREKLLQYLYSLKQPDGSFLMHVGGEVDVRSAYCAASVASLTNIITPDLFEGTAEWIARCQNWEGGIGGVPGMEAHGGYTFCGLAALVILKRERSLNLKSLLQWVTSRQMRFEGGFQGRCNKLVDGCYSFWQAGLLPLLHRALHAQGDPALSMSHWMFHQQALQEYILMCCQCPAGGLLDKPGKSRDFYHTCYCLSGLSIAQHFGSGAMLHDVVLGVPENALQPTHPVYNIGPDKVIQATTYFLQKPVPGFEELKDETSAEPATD
UniProt O14641, sequence (O14641 whole entry, looked up): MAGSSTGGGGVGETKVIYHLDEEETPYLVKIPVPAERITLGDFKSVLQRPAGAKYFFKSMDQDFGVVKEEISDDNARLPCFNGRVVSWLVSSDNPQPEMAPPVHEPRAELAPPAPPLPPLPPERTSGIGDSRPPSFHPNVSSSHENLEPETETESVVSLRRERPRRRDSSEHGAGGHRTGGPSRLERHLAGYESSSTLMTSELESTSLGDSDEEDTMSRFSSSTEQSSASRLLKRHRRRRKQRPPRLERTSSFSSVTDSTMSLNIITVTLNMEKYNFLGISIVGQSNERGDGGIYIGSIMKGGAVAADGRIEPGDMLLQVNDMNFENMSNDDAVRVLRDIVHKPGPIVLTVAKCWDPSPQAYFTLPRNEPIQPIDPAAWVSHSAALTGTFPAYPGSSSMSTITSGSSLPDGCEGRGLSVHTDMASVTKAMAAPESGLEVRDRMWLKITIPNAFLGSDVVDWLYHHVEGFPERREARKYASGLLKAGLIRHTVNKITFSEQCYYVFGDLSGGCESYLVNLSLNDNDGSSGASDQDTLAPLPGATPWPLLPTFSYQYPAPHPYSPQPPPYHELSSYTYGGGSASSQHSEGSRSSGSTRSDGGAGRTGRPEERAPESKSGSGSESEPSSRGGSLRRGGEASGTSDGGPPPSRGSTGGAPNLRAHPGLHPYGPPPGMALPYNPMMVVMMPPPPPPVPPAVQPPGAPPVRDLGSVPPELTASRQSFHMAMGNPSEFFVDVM
UniProt P51114, sequence (P51114 whole entry, looked up): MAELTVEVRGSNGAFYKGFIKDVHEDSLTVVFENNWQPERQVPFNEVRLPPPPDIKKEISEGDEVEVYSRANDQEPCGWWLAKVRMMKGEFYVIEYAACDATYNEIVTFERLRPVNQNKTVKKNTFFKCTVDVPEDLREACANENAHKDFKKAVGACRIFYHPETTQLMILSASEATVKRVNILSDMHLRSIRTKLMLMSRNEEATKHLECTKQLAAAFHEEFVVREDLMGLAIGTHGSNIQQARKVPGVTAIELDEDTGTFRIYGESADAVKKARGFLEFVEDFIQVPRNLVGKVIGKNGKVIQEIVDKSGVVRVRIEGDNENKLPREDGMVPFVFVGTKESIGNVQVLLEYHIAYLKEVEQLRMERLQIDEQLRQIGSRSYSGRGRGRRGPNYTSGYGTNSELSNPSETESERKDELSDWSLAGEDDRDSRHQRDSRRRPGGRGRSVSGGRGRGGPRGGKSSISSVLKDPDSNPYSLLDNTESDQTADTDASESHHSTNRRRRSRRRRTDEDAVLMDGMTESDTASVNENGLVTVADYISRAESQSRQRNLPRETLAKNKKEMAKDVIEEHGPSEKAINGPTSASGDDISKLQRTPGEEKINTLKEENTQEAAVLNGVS
UniProt Q8NEZ5, sequence (Q8NEZ5 whole entry, looked up): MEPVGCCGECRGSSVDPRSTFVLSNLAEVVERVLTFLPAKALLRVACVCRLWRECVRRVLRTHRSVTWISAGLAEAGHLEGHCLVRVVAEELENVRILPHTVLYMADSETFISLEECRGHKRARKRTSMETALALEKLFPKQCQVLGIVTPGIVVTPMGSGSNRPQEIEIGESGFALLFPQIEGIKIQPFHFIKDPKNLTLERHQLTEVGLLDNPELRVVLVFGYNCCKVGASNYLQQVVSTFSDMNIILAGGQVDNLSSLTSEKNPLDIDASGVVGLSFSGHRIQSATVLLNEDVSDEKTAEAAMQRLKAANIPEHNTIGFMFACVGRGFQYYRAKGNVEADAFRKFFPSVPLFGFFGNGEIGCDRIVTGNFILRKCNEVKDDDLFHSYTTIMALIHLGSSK
UniProt P19525, sequence (P19525 whole entry, looked up): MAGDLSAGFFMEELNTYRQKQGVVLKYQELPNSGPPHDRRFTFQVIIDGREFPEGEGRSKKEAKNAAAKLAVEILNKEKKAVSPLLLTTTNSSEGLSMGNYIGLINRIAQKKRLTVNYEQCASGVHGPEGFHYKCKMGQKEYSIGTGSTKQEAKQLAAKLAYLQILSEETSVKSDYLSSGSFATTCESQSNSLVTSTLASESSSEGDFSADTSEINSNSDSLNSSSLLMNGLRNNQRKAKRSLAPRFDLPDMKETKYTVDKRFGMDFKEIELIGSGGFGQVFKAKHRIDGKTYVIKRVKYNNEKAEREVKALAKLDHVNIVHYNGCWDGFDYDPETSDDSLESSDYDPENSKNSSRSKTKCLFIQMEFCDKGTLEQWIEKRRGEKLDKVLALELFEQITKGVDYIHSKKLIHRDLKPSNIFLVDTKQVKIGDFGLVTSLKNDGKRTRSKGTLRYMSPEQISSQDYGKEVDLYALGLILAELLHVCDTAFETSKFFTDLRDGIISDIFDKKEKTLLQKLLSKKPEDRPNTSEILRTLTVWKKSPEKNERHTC
UniProt O14893, sequence (O14893 whole entry, looked up): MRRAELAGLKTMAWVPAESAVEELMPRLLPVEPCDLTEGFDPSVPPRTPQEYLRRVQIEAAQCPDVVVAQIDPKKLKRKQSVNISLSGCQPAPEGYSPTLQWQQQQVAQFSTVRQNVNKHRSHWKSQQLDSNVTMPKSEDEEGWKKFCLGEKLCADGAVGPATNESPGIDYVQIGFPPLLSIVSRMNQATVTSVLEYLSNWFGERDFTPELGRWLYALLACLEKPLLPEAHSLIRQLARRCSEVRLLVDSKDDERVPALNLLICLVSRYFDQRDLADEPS
UniProt Q86UY5, sequence (Q86UY5 whole entry, looked up): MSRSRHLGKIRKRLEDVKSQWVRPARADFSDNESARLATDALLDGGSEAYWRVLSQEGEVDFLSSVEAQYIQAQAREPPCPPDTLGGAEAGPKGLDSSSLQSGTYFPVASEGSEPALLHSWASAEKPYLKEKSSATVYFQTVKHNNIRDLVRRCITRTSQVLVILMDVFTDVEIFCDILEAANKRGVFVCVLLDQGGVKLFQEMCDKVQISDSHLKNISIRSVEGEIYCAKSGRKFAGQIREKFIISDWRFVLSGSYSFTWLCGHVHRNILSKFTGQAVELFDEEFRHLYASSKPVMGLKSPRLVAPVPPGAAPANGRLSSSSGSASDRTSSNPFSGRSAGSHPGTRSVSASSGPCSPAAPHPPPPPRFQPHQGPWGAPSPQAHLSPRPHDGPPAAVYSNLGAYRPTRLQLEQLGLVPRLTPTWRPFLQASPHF
UniProt O94905, sequence (O94905 whole entry, looked up): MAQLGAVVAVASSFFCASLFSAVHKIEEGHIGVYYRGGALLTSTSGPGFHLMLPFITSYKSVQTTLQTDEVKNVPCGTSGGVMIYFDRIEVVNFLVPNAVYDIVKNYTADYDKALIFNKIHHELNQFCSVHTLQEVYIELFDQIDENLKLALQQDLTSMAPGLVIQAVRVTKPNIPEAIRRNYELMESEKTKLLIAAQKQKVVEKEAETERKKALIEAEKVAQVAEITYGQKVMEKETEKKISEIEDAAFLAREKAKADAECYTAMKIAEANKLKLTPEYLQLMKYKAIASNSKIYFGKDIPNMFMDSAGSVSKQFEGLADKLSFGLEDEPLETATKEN
UniProt Q01844, sequence (Q01844 whole entry, looked up): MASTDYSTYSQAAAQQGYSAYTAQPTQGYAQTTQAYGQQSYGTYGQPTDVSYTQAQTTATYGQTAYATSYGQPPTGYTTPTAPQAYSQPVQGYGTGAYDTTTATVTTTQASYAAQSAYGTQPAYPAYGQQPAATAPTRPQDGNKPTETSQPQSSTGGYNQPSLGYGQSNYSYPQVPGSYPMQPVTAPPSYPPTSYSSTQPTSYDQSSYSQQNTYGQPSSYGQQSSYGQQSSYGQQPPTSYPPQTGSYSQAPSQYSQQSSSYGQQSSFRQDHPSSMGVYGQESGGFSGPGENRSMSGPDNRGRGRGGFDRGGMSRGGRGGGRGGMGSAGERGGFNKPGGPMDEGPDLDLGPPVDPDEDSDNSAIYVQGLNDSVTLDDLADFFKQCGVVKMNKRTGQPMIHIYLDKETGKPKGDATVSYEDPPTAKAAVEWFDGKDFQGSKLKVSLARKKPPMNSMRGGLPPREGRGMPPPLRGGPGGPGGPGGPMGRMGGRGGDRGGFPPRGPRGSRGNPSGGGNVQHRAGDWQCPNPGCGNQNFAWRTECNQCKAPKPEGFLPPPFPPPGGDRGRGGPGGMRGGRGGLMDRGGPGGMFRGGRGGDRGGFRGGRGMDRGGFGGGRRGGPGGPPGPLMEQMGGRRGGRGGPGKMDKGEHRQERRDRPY
UniProt Q15125, sequence (Q15125 whole entry, looked up): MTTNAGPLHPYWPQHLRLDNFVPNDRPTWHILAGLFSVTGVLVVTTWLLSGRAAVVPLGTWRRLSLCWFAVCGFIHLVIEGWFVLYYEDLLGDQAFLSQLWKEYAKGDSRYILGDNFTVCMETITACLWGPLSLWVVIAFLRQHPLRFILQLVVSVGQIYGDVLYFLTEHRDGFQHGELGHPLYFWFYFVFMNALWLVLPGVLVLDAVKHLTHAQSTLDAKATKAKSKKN

Row | Target | log2 fold change [1] | log2 fold change [2] | log2 fold change [3] | log2 fold change [4] | log2 fold change [5] | log2 fold change [6] | log2 fold change [7] | log2 fold change [8] | log2 fold change [9] | log2 fold change [10] | log2 fold change [11] | log2 fold change [12] | log2 fold change [13] | log2 fold change [14] | log2 fold change [15] | log2 fold change [16] | log2 fold change [17] | log2 fold change [18] | log2 fold change [19] | log2 fold change [20]
1 | EIF2AK2 (UniProt P19525) | 0.004 | -0.099 | 0.091 | 0.049 | 0.083 | 0.087 | 0.153 | 0.003 | 0.029 | -0.055 | -0.003 | 0.03 | 0.12 | -0.061 | -0.036 | -0.022 | -0.009 | 0.011 | -0.036 | 0.022
2 | FASTKD5 (UniProt Q7L8L6) | 0.024 | -0.11 | 0.03 | 0.011 | -0.017 | 0.064 | 0.135 | 0.002 | 0.072 | -0.018 | -0.025 | 0.085 | -0.075 | 0.089 | -0.042 | -0.193 | 0.056 | 0.036 | 0.169 | -0.056
3 | FPGT (UniProt O14772) | 0.031 | -0.111 | -0.011 | 0.008 | -0.02 | 0.011 | 0.058 | 0.002 | 0.002 | 0.013 | 0.005 | 0.019 | -0.077 | 0.319 (active) | 0.006 | -0.085 | 0.012 | 0.054 | -0.043 | -0.012
4 | FOXJ3 (UniProt Q9UPW0) | -0.009 | -0.03 | -0.031 | 0.014 | 0.033 | 0.055 | -0.137 | -0.028 | 0 | 0.054 | 0.039 | -0.049 | -0.053 | 0.101 | 0.035 | -0.042 | 0.021 | 0 | -0.139 | -0.003
5 | FAM83A (UniProt Q86UY5) | -0.095 | -0.039 | 0.061 | -0.055 | 0.015 | 0.02 | 0.07 | 0.02 | -0.013 | 0.017 | 0.012 | 0.021 | 0.086 | -0.142 | -0.047 | 0.155 | -0.013 | 0.195 | -0.053 | 0.056
6 | GEMIN2 (UniProt O14893) | 0.034 | -0.053 | 0.001 | -0.006 | 0.013 | 0.095 | -0.009 | -0.017 | 0.009 | -0.1 | -0.025 | -0.029 | 0.059 | -0.12 | 0.075 | 0 | -0.021 | -0.092 | -0.053 | 0.139
7 | DVL2 (UniProt O14641) | 0.002 | -0.079 | -0.039 | 0.028 | -0.027 | -0.018 | -0.036 | 0.003 | -0.069 | 0.006 | 0.096 | -0.037 | -0.056 | 0.026 | 0 | -0.107 | -0.039 | 0.106 | -0.232 | 0.054
8 | FXR1 (UniProt P51114) | -0.028 | -0.176 | 0.02 | -0.043 | -0.039 | 0.057 | 0.035 | -0.012 | 0.012 | -0.022 | -0.026 | -0.052 | -0.006 | -0.106 | 0.023 | -0.02 | 0.008 | 0.065 | -0.03 | 0.05
9 | FBXO22 (UniProt Q8NEZ5) | -0.027 | -0.002 | -0.074 | 0.01 | -0.004 | -0.014 | -0.006 | 0.034 | 0.013 | 0.017 | -0.035 | -0.027 | -0.035 | 0.035 | -0.012 | -0.03 | 0 | 0.034 | -0.049 | -0.039
10 | FLAD1 (UniProt Q8NFF5) | 0.035 | -0.214 | 0.039 | -0.008 | -0.013 | 0.031 | 0.137 | -0.025 | -0.013 | -0.042 | 0.007 | 0.002 | -0.024 | 0.021 | 0.05 | 0.044 | -0.052 | -0.02 | -0.052 | -0.05
11 | FNTB (UniProt P49356) | -0.003 | 0.048 | -0.019 | 0.026 | -0.056 | -0.046 | 0.131 | -0.034 | -0.007 | -0.031 | 0.027 | -0.052 | 0.032 | -0.047 | 0.143 | 0.055 | -0.069 | -0.053 | -0.013 | 0.015
12 | ERCC4 (UniProt Q92889) | -0.268 | -0.021 | 0.058 | 0.101 | -0.029 | -0.065 | -0.001 | 0.047 | 0.024 | 0.044 | -0.023 | -0.013 | -0.031 | -0.544 (active) | 0.003 | 0.054 | -0.059 | 0.087 | -0.101 | 0.159
13 | ERBIN isoform 8 (UniProt Q96RT1) | -0.01 | 0.031 | 0.025 | -0.031 | -0.028 | 0.013 | -0.029 | -0.028 | -0.001 | 0.03 | -0.011 | 0.012 | -0.026 | -0.056 | 0.005 | 0.012 | -0.013 | 0.02 | -0.002 | 0.029
14 | EBP (UniProt Q15125) | -0.003 | 0.004 | 0.087 | 0.028 | 0.291 (active) | 0.005 | -0.016 | -0.036 | 0.048 | 0.04 | -0.044 | -0.004 | 0.07 | -0.269 (active) | -0.093 | 0.1 | -0.016 | -0.127 | -0.011 | 0
15 | ERLIN2 (UniProt O94905) | 0.164 | 0.016 | 0.005 | 0.002 | 0 | 0.045 | -0.164 | 0 | -0.06 | 0.005 | -0.015 | -0.091 | -0.004 | 0.304 (active) | 0.003 | -0.077 | 0.02 | 0.043 | -0.015 | -0.114
16 | EWSR1 isoform 5 (UniProt Q01844) | -0.002 | 0.101 | -0.017 | -0.011 | 0.021 | -0.022 | -0.036 | 0.049 | -0.005 | -0.003 | -0.008 | 0.021 | 0.048 | -0.07 | -0.047 | 0.061 | -0.016 | -0.025 | 0.031 | 0.009
